Data as given in the supplement of paper PMC12808144.
Unmarked numbers belong to inactive results.

Each molecule was assayed on Mel-DCC-11-R (assay: cell viability relative to DMSO control (fraction of DMSO control); higher = less cytotoxic, active = 0.8 or less). Conditions: 1 µM; 120 h; vemurafenib co-treatment 0 µM.
Protocol: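 Same 315-drug TargetMol library at 1 µM in duplicate, 120 h, ATPlite luminescence normalised to DMSO controls, on the vemurafenib-resistant subline Mel-DCC-11-R cultured alone or with 8 µM vemurafenib co-treatment (Mel-DCC-11-R + V).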

Row | SMILES | cell viability
1 | C[C@@H]1O[C@@H](O[C@H]2[C@H](Oc3cc(O)c4c(c3)O[C@H](c3ccc(O)cc3)CC4=O)O[C@H](CO)[C@@H](O)[C@@H]2O)[C@H](O)[C@H](O)[C@H]1O [Naringin] | 1.02
2 | CCCCCCNC(=O)n1cc(F)c(=O)[nH]c1=O [Carmofur] | 1.12
3 | CC1(C)CCC(C)(C)c2cc(NC(=O)c3ccc(C(=O)O)cc3)ccc21 [Tamibarotene] | 0.958
4 | Clc1ccc(C(c2ccccc2Cl)C(Cl)Cl)cc1 (stereo not given) [Mitotan] | 1
5 | Nc1cccc2c1CN(C1CCC(=O)NC1=O)C2=O (stereo not given) [Lenalidomide] | 0.713 (active)
6 | CN(C)C/C=C/C(=O)Nc1cc2c(Nc3ccc(F)c(Cl)c3)ncnc2cc1O[C@H]1CCOC1 [Afatinib] | 1.09
7 | CCN(CC)CCNC(=O)c1c(C)[nH]c(/C=C2\C(=O)Nc3ccc(F)cc32)c1C.C[C@@H](CC(=O)O)C(=O)O [Sunitinib Malate] | 1.08
8 | O=C([O-])CCCc1ccccc1.[Na+] [Sodium Phenylbutyrate] | 1
9 | Cc1cn(-c2cc(NC(=O)c3ccc(C)c(Nc4nccc(-c5cccnc5)n4)c3)cc(C(F)(F)F)c2)cn1 [Nilotinib] | 1.15
10 | CS(=O)(=O)c1ccc(C(=O)Nc2ccc(Cl)c(-c3ccccn3)c2)c(Cl)c1 [Vismodegib] | 0.807
11 | CC1=C(/C=C/C(C)=C/C=C/C(C)=C/C=C/C=C(C)/C=C/C=C(C)/C=C/C2=C(C)CCCC2(C)C)C(C)(C)CCC1 [Beta-Carotene] | 0.829
12 | CCC1=C[C@@H]2CN(C1)Cc1c([nH]c3ccccc13)[C@@](C(=O)OC)(c1cc3c(cc1OC)N(C)[C@H]1[C@@](O)(C(=O)OC)[C@H](OC(C)=O)[C@]4(CC)C=CCN5CC[C@]31[C@@H]54)C2.O=C(O)[C@H](O)[C@@H](O)C(=O)O.O=C(O)[C@H](O)[C@@H](O)C(=O)O [Vinorelbine Tartrate] | 1.04
13 | O=c1[nH]c(=O)n(C2CCCO2)cc1F (stereo not given) [Tegafur] | 0.895
14 | CCc1cc2c(cc1N1CCC(N3CCOCC3)CC1)C(C)(C)c1[nH]c3cc(C#N)ccc3c1C2=O [Alectinib] | 1.12
15 | COc1cccc2c1C(=O)c1c(O)c3c(c(O)c1C2=O)C[C@@](O)(C(=O)CO)C[C@@H]3O[C@H]1C[C@H](N)[C@@H](O)[C@H](C)O1.Cl [Epirubicin hydrochloride] | 0.426 (active)
16 | CC[C@@]1(O)C(=O)OCc2c1cc1n(c2=O)Cc2cc3cc(O)ccc3nc2-1 [10-Hydroxycamptothecin] | 0.478 (active)
17 | CC(=O)O.CC(C)C[C@H](NC(=O)[C@@H](COC(C)(C)C)NC(=O)[C@H](Cc1ccc(O)cc1)NC(=O)[C@H](CO)NC(=O)[C@H](Cc1c[nH]c2ccccc12)NC(=O)[C@H](Cc1cnc[nH]1)NC(=O)[C@@H]1CCC(=O)N1)C(=O)N[C@@H](CCCN=C(N)N)C(=O)N1CCC[C@H]1C(=O)NNC(N)=O [Goserelin acetate] | 0.927
18 | CC(O)(P(=O)([O-])O)P(=O)([O-])O.[Na+].[Na+] [Sodium etidronate] | 0.787 (active)
19 | Nc1nc2[nH]nnc2c(=O)[nH]1 [8-Azaguanine] | 1.42
20 | CCNC(=O)[C@@H]1CCCN1C(=O)[C@H](CCCN=C(N)N)NC(=O)[C@H](CC(C)C)NC(=O)[C@@H](CC(C)C)NC(=O)[C@H](Cc1ccc(O)cc1)NC(=O)[C@H](CO)NC(=O)[C@H](Cc1c[nH]c2ccccc12)NC(=O)[C@H](Cc1cnc[nH]1)NC(=O)[C@@H]1CCC(=O)N1 [Leuprorelin Acetate] | 0.854

Same assay, conditions: 1 µM; 120 h; vemurafenib co-treatment 8 µM

Row | SMILES | cell viability
21 | C[C@@H]1O[C@@H](O[C@H]2[C@H](Oc3cc(O)c4c(c3)O[C@H](c3ccc(O)cc3)CC4=O)O[C@H](CO)[C@@H](O)[C@@H]2O)[C@H](O)[C@H](O)[C@H]1O [Naringin] | 1.19
22 | CCCCCCNC(=O)n1cc(F)c(=O)[nH]c1=O [Carmofur] | 1.06
23 | CC1(C)CCC(C)(C)c2cc(NC(=O)c3ccc(C(=O)O)cc3)ccc21 [Tamibarotene] | 1.21
24 | Clc1ccc(C(c2ccccc2Cl)C(Cl)Cl)cc1 (stereo not given) [Mitotan] | 0.82
25 | Nc1cccc2c1CN(C1CCC(=O)NC1=O)C2=O (stereo not given) [Lenalidomide] | 1.01
26 | CN(C)C/C=C/C(=O)Nc1cc2c(Nc3ccc(F)c(Cl)c3)ncnc2cc1O[C@H]1CCOC1 [Afatinib] | 0.792 (active)
27 | CCN(CC)CCNC(=O)c1c(C)[nH]c(/C=C2\C(=O)Nc3ccc(F)cc32)c1C.C[C@@H](CC(=O)O)C(=O)O [Sunitinib Malate] | 0.927
28 | O=C([O-])CCCc1ccccc1.[Na+] [Sodium Phenylbutyrate] | 1.07
29 | Cc1cn(-c2cc(NC(=O)c3ccc(C)c(Nc4nccc(-c5cccnc5)n4)c3)cc(C(F)(F)F)c2)cn1 [Nilotinib] | 1.06
30 | CS(=O)(=O)c1ccc(C(=O)Nc2ccc(Cl)c(-c3ccccn3)c2)c(Cl)c1 [Vismodegib] | 0.892
31 | CC1=C(/C=C/C(C)=C/C=C/C(C)=C/C=C/C=C(C)/C=C/C=C(C)/C=C/C2=C(C)CCCC2(C)C)C(C)(C)CCC1 [Beta-Carotene] | 0.851
32 | CCC1=C[C@@H]2CN(C1)Cc1c([nH]c3ccccc13)[C@@](C(=O)OC)(c1cc3c(cc1OC)N(C)[C@H]1[C@@](O)(C(=O)OC)[C@H](OC(C)=O)[C@]4(CC)C=CCN5CC[C@]31[C@@H]54)C2.O=C(O)[C@H](O)[C@@H](O)C(=O)O.O=C(O)[C@H](O)[C@@H](O)C(=O)O [Vinorelbine Tartrate] | 0.703 (active)
33 | O=c1[nH]c(=O)n(C2CCCO2)cc1F (stereo not given) [Tegafur] | 0.865
34 | CCc1cc2c(cc1N1CCC(N3CCOCC3)CC1)C(C)(C)c1[nH]c3cc(C#N)ccc3c1C2=O [Alectinib] | 0.888
35 | COc1cccc2c1C(=O)c1c(O)c3c(c(O)c1C2=O)C[C@@](O)(C(=O)CO)C[C@@H]3O[C@H]1C[C@H](N)[C@@H](O)[C@H](C)O1.Cl [Epirubicin hydrochloride] | 0.183 (active)
36 | CC[C@@]1(O)C(=O)OCc2c1cc1n(c2=O)Cc2cc3cc(O)ccc3nc2-1 [10-Hydroxycamptothecin] | 0.249 (active)
37 | CC(=O)O.CC(C)C[C@H](NC(=O)[C@@H](COC(C)(C)C)NC(=O)[C@H](Cc1ccc(O)cc1)NC(=O)[C@H](CO)NC(=O)[C@H](Cc1c[nH]c2ccccc12)NC(=O)[C@H](Cc1cnc[nH]1)NC(=O)[C@@H]1CCC(=O)N1)C(=O)N[C@@H](CCCN=C(N)N)C(=O)N1CCC[C@H]1C(=O)NNC(N)=O [Goserelin acetate] | 1.13
38 | CC(O)(P(=O)([O-])O)P(=O)([O-])O.[Na+].[Na+] [Sodium etidronate] | 0.91
39 | Nc1nc2[nH]nnc2c(=O)[nH]1 [8-Azaguanine] | 1.05
40 | CCNC(=O)[C@@H]1CCCN1C(=O)[C@H](CCCN=C(N)N)NC(=O)[C@H](CC(C)C)NC(=O)[C@@H](CC(C)C)NC(=O)[C@H](Cc1ccc(O)cc1)NC(=O)[C@H](CO)NC(=O)[C@H](Cc1c[nH]c2ccccc12)NC(=O)[C@H](Cc1cnc[nH]1)NC(=O)[C@@H]1CCC(=O)N1 [Leuprorelin Acetate] | 0.919
